Screening results (PubChem BioAssay)
HEK293 tox – HEK 293 cell cytotoxicity; HEK 293 viability, ATP luminescence (CellTiter-Glo), 48-72 h; Potency, µM (doses to about 115 µM), without a hit: top-dose activity change, negative = cytotoxicity, most hits filed as inhibitors; hit rate 6.6% among 94,000; AID 1345083; further: nearly all actives have a fitted effect of over 60% in size
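qHTS cytotoxicity; HEK 293, 250 cells/well; compound pinned; 48 or 72 hr, 37 degree Celsius, 5% CO2, 95% humidity; CellTiter-Glo, 10 min RT; luminescence (ATP).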
NPR1 antag – blocks ANP-stimulated signaling of human Npr1 receptor; P16066; HEK293 hNpr1 GloSensor cGMP, ANP-stimulated luminescence; Potency, µM (highest dose often 46.3 µM), inactives show at the highest dose activity change, negative = inhibition, hits mostly inhibitors; hit rate 1.6% among 76,000; calls by dose curve; further: nearly all actives have a fitted effect of over 60% in size
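Compound pre-incubated 30 min at room temperature on GloSensor-loaded HEK293 cells stably carrying hNpr1 and the pGS-40F cGMP biosensor. Stimulation uses hNppA at 0.1 nM final; luminescence is taken at baseline and 20 min post-agonist.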
3T3 cytotox – kills NIH 3T3 cells; Potency, µM (doses to about 96.7 µM), without a hit: at the highest dose activity change, negative = cytotoxicity, actives largely listed as inhibitors; NIH 3T3 viability, CellTiter-Glo ATP luminescence, 48-72 h; hit rate 4.3% among 94,000; further: nearly all actives have a fitted effect of over 55% in size
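ATP-dependent luminescence (CellTiter-Glo) served as the viability signal for NIH 3T3 cells treated with compound for 48 or 72 hr at 37 °C.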
Luciferase inh – blocks purified firefly luciferase enzyme activity. purified P. pyralis luciferase, luminescence, biochemical. hit rate 2.5% among 76,000. P08659. Potency, µM (top dose mostly 115 µM), most hits filed as inhibitors; further: nearly all actives have a fitted effect of over 65% in size
Target sequence (P08659 whole entry, looked up): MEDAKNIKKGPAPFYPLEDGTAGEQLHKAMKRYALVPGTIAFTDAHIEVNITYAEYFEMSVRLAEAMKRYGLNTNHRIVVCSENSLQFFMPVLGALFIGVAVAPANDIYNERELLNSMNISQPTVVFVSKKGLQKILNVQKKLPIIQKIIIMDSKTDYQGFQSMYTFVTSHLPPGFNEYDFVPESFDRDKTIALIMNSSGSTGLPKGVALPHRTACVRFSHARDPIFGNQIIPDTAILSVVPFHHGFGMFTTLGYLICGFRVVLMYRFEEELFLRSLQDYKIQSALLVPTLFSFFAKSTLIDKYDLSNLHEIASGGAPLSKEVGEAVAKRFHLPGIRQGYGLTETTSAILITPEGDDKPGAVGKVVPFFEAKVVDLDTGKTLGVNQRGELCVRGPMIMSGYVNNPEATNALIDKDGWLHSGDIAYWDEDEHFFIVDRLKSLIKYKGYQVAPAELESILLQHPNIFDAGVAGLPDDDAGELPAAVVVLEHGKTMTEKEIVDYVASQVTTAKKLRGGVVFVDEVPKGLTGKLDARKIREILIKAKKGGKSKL
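Luminescence read by CCD imaging after purified firefly luciferase (10nM final) was added to substrate buffer holding 10uM D-luciferin and 10uM ATP, pH 7.5, pre-dosed with compound.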
Numbers without * were called inactive; i = inactive; ? = inconclusive; · = no result given; [ ] = another dose, or the depositor's remark. An excerpt weighted towards active compounds, which were near 11% of everything screened. Unless noted, the call rests on the fitted dose curve; in most records, active means well fitted curve in the direction sought with a large enough effect; inconclusive means small, poorly fitted or top-dose-only effect, or another doubt; inactive means no such curve, though single readings can be large; an effect the other way counts as inactive or inconclusive. On the % scale 0 is the no-effect control and ±100 the full control effect; potency means the concentration at half of the fitted maximal effect.

SMILES	HEK293 tox	NPR1 antag	3T3 cytotox	Luciferase inh
O=c1c2c(CO)c(-c3ccc(F)cc3)nn2ccn1Cc1ccc(F)cc1	?	?	-26%	i
CN(Cc1ccc(F)cc1)Cc1cccc(C(F)(F)F)c1	0%[172 µM]	·	-10%[138 µM]	·
COc1cccc(Nc2ccc3c(n2)C(C)(C(=O)NCCc2ccccn2)CN(C)C3)c1 (stereo not drawn)	?	-8%[70.6 µM]	?	i
O=C(NC1CCCc2ccccc21)C1(c2ccc(Cl)cc2)CCOCC1 (stereo not drawn)	-43%	·	-36%	·
O=C(NCc1cccc(F)c1)C1CCN(C(=O)c2ncn3c2COC(c2ccc(F)cc2)C3)CC1 (stereo not drawn)	6%	2%	1%	32µM*
CC(C)Oc1ccc(CNC(=O)c2ccc(Cn3ccn4nc5c(c4c3=O)CCCC5)cc2)cc1	35µM*	?	?	i
COc1ccc(-c2noc(Nc3cc(C)ccc3OC)n2)cc1	?	-6%	?	18µM*
COc1ccc(Cn2c(C3CCN(C(=O)c4ccc(C)cc4C)CC3)n[nH]c2=O)cc1	1%	0%	-17%	i
O=C(CCc1nc2ccccc2s1)NCC1Cn2cccc2CN1Cc1ccccc1 (stereo not drawn)	?	-7%	?	i
O=C(Nc1ccc(F)c(F)c1)c1cc2n(n1)CC(c1ccc(Cl)cc1)OC2 (stereo not drawn)	?	?	?	i
N#Cc1ccc(CN2CCCC3(C2)NC(=O)c2ccccc2O3)cc1 (stereo not drawn)	89µM*	?	?	i
Cc1cc(-c2cc3c(cn2)CN(CC2CCOCC2)CCN3)ccn1	?	0%[70.6 µM]	?	?
COc1cccc(C(=O)N2CCCC(C(=O)N3CCC(c4nc5ncccc5[nH]4)CC3)C2)c1 (stereo not drawn)	3%	·	0%	·
O=C(Nc1ccc(F)cc1)C1CCN(C(=O)c2ncn3c2COC(c2ccc(F)cc2)C3)CC1 (stereo not drawn)	0%	-13%	-17%	32µM*
O=C(NCC1CN(C(=O)Cc2ccc(OC(F)(F)F)cc2)CC12CN(c1ccccc1)C2)Nc1ccccc1 (stereo not drawn)	?	-8%	28µM*	i
O=C(c1ccncc1)N1CC(N(CC2CC2)C2CCOCC2)C1	-9%	·	-12%	·
O=C1NCCN2CC3(CCN(C(=O)CCc4ccccc4)CC3)CC12 (stereo not drawn)	5%	·	-13%	·
c1cc(N2CCCCC2)ccc1-c1n[nH]c(C2CCOC2)n1 (stereo not drawn)	-11%	-29%	?	6.3µM*
N#Cc1ccc(C(=O)N2CCC3(CC2)NC(=O)N(Cc2cccc(Cl)c2)C3=O)cc1	?	?	?	i
COc1ccccc1-c1cccc(C(=O)N2CCN([S+](=O)([O-])c3c(C)noc3C)CC2)c1	?	·	-26%	·
O=C1c2cnc(-c3cccc(O)c3)nc2OCCN1Cc1ccc(F)cc1F	?	-18%[70.6 µM]	?	i
CCCOc1cccc(-c2cc3c(cc2OC)C(CO)CC(C)(C)CO3)c1 (stereo not drawn)	35µM*	·	32µM*	·
O=C(Cc1c[nH]c2ncc(-c3ccccc3)cc12)Nc1ccc(C(F)(F)F)cc1	63µM*	-7%[70.6 µM]	?	i
Cc1cc(CN(C)c2ccc(-c3nc(-c4ccccc4F)no3)cn2)on1	-20%	?	-21%	?
COc1ccc(Nc2cnc3ccc(-c4ccc(F)cc4)nn23)cn1	50µM*	3%[70.6 µM]	35µM*	i
SMILES	HEK293 tox	NPR1 antag	3T3 cytotox	Luciferase inh
O=c1n(-c2ccc([N+](=O)[O-])cc2)nc2n1CCN(Cc1ccc(F)cc1)C2	35µM*	?	?	i
N#Cc1ccc(CN2C[C@@H](COCC(N)=O)[C@H](c3ccncc3)C2)cc1	89µM*	-11%	-15%	i
Fc1ccc(CN2Cc3[nH]cnc3C[C@H]2c2nc(-c3ccccc3)no2)cc1	100µM*	-16%[70.6 µM]	79µM*	45µM*
COc1ccccc1C(O)c1nc(Nc2cccc(F)c2)n[nH]1 (stereo not drawn)	?	-5%[70.6 µM]	-37%[138 µM]	i
Cc1nn(-c2ccc(C(C)C)cc2)c(C)c1[C@@H]1C=C[C@@H](NCc2cccc(Cl)c2)C1	10µM*	?	13µM*	45µM*
CC(=O)N1CCc2nn(CC(=O)Nc3ccc(F)c(F)c3)c(=O)cc2C1	13%	3%	i	i
COc1ccccc1C(=O)N1CCCn2nc(C)c(-c3ccccc3C(C)C)c21	89µM*	-2%[70.6 µM]	?	i
Cc1cccc(CN2CCCC23Cc2ccccc2CNC3=O)c1 (stereo not drawn)	?	·	-28%	·
COc1ccc(NC(=O)C2CCN(C(=O)c3ncn4c3COC(c3ccc(F)cc3)C4)CC2)cc1F (stereo not drawn)	-8%	-2%	0%	?
CC#CCn1cc2c3c(cccc31)[C@H](CC(C)C)N[C@H](C(=O)NCCC)C2	56µM*	-5%[70.6 µM]	40µM*	i
Cc1nnc(-c2cc(-c3cccc(O)c3)ccn2)n1CCc1ccccc1	?	-14%[70.6 µM]	100µM*	i
Cn1cc(-c2cnc3[nH]cc(CC(=O)Nc4ccccc4Cl)c3c2)cn1	-11%[172 µM]	5%[70.6 µM]	?	i
Cc1ccsc1-c1[nH]nc2ncc(-c3ccccc3)nc12	?	-11%[70.6 µM]	?	i
CN(C)c1cccc(-c2nc(N3CCOCC3)cc3c2CN(Cc2cnn(C)c2)C3=O)c1	?	3%[70.6 µM]	45µM*	i
Cc1nn(-c2ccccn2)c(C)c1[C@@H]1C=C[C@@H](NC(=O)C2CCCCC2)C1	?	-8%[70.6 µM]	?	i
Cc1ccc(C(=O)N2CCN(c3cc(-c4cccs4)[nH]n3)CC2)cc1	?	-1%	13µM*	i
CN(CC(=O)N1CCC(C)(c2noc(C3CC3)n2)CC1)S(=O)(=O)c1ccc2c(c1)oc(=O)n2C	-14%	18%	-21%	i
N#Cc1cccc(CN2CCc3ncc(C(=O)NCCOc4ccccc4)n3CC2)c1	28µM*	?	28µM*	i
COc1ccc(F)cc1-c1ccc(CN2CCC(NC(=O)c3ccc(Cl)nc3)C2)cc1 (stereo not drawn)	32µM*	·	32µM*	·
COc1cccc(-c2nc3cc4c(cc3cc2CN2CCSCC2)OCO4)c1OC	22µM*	0%	?	i
COc1ccccc1-n1c(=O)c(C(=O)N2CCN(C(=O)c3ccccc3C)CC2)nc2cccnc21	0%	·	-23%	·
Cc1ccc(Br)c(C(=O)N2CCCC3(CNc4ncccc4[S+](=O)([O-])N3)C2)c1 (stereo not drawn)	-17%	·	-28%	·
